From PubChem BioAssay
Active and inactive are the calls of the source.

The compounds below were run on XIP peptide (Xip251-270) binding (assay: XIP fragment 251-270 binding compounds – biochemical, small-molecule microarray, fluorescence 635/667 nm, 0.1 µg/mL protein, primary screen (AID 1182)). Conditions: fluorescent protein binding, 635 nm, higher = more signal, called active from +8 up or from −8 down.

Composite z-score, inactive:
CC(C)NC(=O)[C@@H]1c2ccccc2C(=O)N(CC23CC4CC(CC(C4)C2)C3)[C@H]1c1ccc(CO)cc1 0.166, O=C1O[C@@H](c2ccccc2)[C@@H](c2ccccc2)N2[C@@H](c3ccccc3OCCO)[C@]3(C(=O)Nc4ccc(C#CCCO)cc43)[C@@H](C(=O)O)[C@H]12 0.106, CN(C)CCCNC(=O)[C@@H]1c2ccccc2C(=O)N(Cc2cc(F)cc(C(F)(F)F)c2)[C@H]1c1ccc(CO)cc1 0.782, CCCNC(=O)[C@@H]1c2ccccc2C(=O)N(c2ccc(C)cn2)[C@H]1c1ccc(CO)cc1 -0.239, COC(=O)[C@H]1COC(c2ccc(OCCCO)cc2)=N1 0.239, CO[C@H]1O[C@H](CO)[C@@H](OC(=O)Nc2ccc3c(c2)OCO3)[C@H](OC(=O)Nc2ccccc2-c2ccccc2)[C@@H]1OC(=O)Nc1ccccc1-c1ccccc1 1.03, COCCCNC(=O)[C@@]1(C)c2ccccc2C(=O)N(Cc2ccc(OC(F)(F)F)cc2)[C@H]1c1ccc(CO)cc1 0.111, COCCCNC(=O)[C@@]1(CCS(=O)(=O)c2ccccc2)N=C(c2ccc(OCCCO)cc2)O[C@H]1c1ccccc1 1.3, C/C=C\[C@@H](NCc1ccccc1Br)[C@@H](O)Cc1ccccc1 -0.0971, CN1C(=O)[C@@]2(CCC(=O)OC(C)(C)C)N=C(c3ccc(OCCCO)cc3)O[C@H]2c2ccccc21 0.0792, O=C(CS)NCCCCCNC(=O)[C@@H]1C[C@@H]2C(=O)N[C@@H](Cc3ccccc3)C(=O)N2[C@@H]1c1ccc(O)cc1 0.508
